Experiment [1] can be described thus: optical density shifts of acrAB sulA E. coli – strain DRC41, OD650, 48 h, E. coli filamentation inducer project, primary screen (AID 1152).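 Also: E. coli MC1000 strain DRC41 lacking acrAB efflux pump and sulA.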 The following applies: higher = more signal, called active from +8 up or from −8 down.
The nature of experiment [2]: probe aLefty1 binding on compound microarray – biochemical, small-molecule microarray, 635/667 nm fluorescence, primary screen (AID 1153).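 Also: score merges spot fluorescence with signal-to-noise ratio from the scanned slide images.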 The following applies: higher = more signal.
The nature of experiment [3]: plasmodial surface anion channel blockers, osmotic lysis – cell-based, P. falciparum Indochina, OD700, 1 h, primary screen (AID 1154). To be noted: P. falciparum Indochina infected RBC osmotic lysis, higher = more signal, called active from +8 up or from −8 down.
Experiment [4] is described as follows: plasmodial surface anion channel blockers, osmotic lysis – cell-based, P. falciparum Indochina, OD700, 2 h, primary screen (AID 1155).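 Also: lysis reports solute entry through the parasite surface anion channel PSAC.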 To be noted: P. falciparum Indochina infected erythrocytes, higher = more signal, called active from +8 up or from −8 down.
A short description of experiment [5]: changes in parasitized red cell lysis, either direction – P. falciparum Indochina, OD700, 3 h, PSAC antagonist project, primary screen (AID 1156). To be noted: P. falciparum-infected erythrocytes, osmotic lysis, higher = more signal, called active from +8 up or from −8 down.
Experiment [6] can be described thus: plasmodial surface anion channel blockers, osmotic lysis – cell-based, P. falciparum Indochina, OD700, 18 h, primary screen (AID 1157). The following applies: P. falciparum Indochina infected erythrocytes, osmotic lysis OD700, 18 h; higher = more signal, called active from +8 up or from −8 down.
A short description of experiment [7]: S6 kinase pathway phospho-S6 level changes – cell-based, A549, cytoblot, luminescence, serum-stimulated, primary screen (AID 1158).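 Also: serum-stimulated A549 lung adenocarcinoma cells; signal is phosphorylated S6 detected by cytoblot immunostaining with HRP secondary.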 To be noted: 5 h, higher = more signal.
For experiment [8], the target named is NADPH oxidase 2 (Homo sapiens) (UniProt P04839). Put plainly: compounds shifting NOX2 Amplex Red fluorescence – cell-based, HEK293-NOX2, PMA-stimulated, NOX inhibitor project, primary screen (AID 1159). Also: test concentration not given here. To be noted: 45 min, higher = more signal, called active from +8 up or from −8 down.
Experiment [9] has as its target NADPH oxidase 4 (Homo sapiens) (UniProt Q9NPH5). Put plainly: compounds shifting NOX4 Amplex Red fluorescence – cell-based, HEK293-NOX4, tetracycline-induced, NOX inhibitor project, primary screen (AID 1160). To be noted: HEK293-NOX4, Amplex Red H2O2 fluorescence, 45 min; higher = more signal, called active from +8 up or from −8 down.
The target of experiment [10] is NADPH oxidase 5 (Homo sapiens) (UniProt Q96PH1). Kind of experiment: compounds shifting NOX5 Amplex Red fluorescence – cell-based, HEK293-NOX5, NOX inhibitor project, primary screen (AID 1161). The following applies: HEK293-NOX5, ionomycin, 45 min, higher = more signal.

The values that follow come from PubChem BioAssay.

Activity calls are given as the source filed them.

Sequence of NADPH oxidase 5 (Homo sapiens) (Q96PH1 whole entry, looked up): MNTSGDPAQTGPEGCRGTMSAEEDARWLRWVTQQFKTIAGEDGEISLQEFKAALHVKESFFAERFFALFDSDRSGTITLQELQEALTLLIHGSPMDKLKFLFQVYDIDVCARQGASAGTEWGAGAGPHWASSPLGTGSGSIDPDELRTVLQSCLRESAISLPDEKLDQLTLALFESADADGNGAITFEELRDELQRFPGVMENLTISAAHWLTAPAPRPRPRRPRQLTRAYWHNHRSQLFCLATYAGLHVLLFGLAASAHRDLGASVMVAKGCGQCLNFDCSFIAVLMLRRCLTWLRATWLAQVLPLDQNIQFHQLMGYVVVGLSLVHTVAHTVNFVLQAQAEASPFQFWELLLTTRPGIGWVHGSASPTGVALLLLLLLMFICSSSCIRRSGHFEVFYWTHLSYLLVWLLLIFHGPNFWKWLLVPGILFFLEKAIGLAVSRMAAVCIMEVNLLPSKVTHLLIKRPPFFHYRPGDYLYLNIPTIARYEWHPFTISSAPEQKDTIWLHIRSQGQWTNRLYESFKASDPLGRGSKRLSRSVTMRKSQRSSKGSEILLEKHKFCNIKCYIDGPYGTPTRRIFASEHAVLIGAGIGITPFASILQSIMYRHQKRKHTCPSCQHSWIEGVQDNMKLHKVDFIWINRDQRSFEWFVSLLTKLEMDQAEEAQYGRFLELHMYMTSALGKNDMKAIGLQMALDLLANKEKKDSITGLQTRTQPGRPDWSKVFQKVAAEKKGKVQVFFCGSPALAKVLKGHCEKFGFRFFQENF
Sequence of NADPH oxidase 2 (Homo sapiens) (P04839 whole entry, looked up): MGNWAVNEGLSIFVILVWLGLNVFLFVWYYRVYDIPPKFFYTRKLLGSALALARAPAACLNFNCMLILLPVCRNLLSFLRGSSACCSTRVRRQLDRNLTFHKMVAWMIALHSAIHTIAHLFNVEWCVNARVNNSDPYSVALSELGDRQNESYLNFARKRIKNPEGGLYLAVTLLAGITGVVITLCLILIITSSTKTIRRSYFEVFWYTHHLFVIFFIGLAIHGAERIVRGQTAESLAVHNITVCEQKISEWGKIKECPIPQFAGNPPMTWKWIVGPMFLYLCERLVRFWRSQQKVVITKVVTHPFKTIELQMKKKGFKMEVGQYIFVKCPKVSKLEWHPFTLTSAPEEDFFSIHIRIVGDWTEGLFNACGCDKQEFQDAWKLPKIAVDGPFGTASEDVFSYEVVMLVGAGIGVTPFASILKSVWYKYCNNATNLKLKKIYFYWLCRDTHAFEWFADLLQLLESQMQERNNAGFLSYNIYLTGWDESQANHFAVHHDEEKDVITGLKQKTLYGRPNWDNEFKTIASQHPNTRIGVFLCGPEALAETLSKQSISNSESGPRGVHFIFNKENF
Sequence of NADPH oxidase 4 (Homo sapiens) (Q9NPH5 whole entry, looked up): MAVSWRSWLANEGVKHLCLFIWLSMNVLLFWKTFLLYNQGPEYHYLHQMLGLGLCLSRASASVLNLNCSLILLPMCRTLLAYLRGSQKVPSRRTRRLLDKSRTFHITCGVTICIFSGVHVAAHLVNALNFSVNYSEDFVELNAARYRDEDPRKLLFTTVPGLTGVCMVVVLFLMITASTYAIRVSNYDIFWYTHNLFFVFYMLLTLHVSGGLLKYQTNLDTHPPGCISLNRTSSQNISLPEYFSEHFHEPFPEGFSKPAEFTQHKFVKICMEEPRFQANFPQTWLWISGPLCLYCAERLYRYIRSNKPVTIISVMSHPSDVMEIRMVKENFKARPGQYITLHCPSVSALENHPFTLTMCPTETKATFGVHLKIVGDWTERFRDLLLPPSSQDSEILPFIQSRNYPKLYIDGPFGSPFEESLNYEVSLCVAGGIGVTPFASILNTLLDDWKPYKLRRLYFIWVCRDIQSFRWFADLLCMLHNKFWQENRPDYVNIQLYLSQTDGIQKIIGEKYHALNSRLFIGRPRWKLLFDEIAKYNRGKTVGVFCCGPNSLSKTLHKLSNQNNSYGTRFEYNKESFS

As to `OC([C@@H]1CC(c2ccccc2)=NO1)[C@H]1CC(c2ccccc2)=NO1` (stereo not given in full), the z-score was 2.12 (inactive) in experiment [1]; 24.6 (active) in experiment [3]; 9.43 (active) in [4]; 0.291 (inactive) in experiment [5]; 1.07 (inactive) in experiment [6]; 0.383 in experiment [7]. Also, the z-score is -0.51 (inactive) in experiment [8], -0.0169 (inactive) in experiment [9] and 0.357 in [10]. Also, in experiment [2], the composite z-score amounted to 0.139.
For `COc1ccc([Si](C)(C)[C@@H]2[C@@H](CCO)O[C@]3(C(=O)N(Cc4ccc(N5C(=O)COc6ccccc65)cc4)c4ccccc43)[C@H]2C)cc1`, the z-score in [1] was -0.163 (inactive); in [3] it was 3.9 (inactive); in experiment [4], 3.84 (inactive); in [5] it was 0.746 (inactive); in experiment [6] it was 2.39 (inactive); in [7] it was 0.866. Moreover, the z-score in experiment [8] is 0.506 (inactive); in experiment [9], 1.46 (inactive); in experiment [10], 1.38. This compound also returned a composite z-score in experiment [2] of 0.165.
As for `CN(C)C(=O)[C@@]1(Cc2ccccc2)N=C(c2ccc(OCCCO)cc2)O[C@H]1c1ccccc1N=[N+]=[N-]`, the z-score is 0.89 (inactive) in experiment [1]; 30.4 (active) in experiment [3]; 27.4 (active) in experiment [4]; 2.05 (inactive) in [5]; 7.06 (inactive) in experiment [6]; 1.33 in [7]. Also, the z-score in experiment [8] was -1.93 (inactive); in experiment [9] it was 0.891 (inactive); in [10], -1.22. The composite z-score in experiment [2] is 0.737.
For `O=C(NCc1ccccc1)[C@@H]1c2ccccc2C(=O)N(CC23CC4CC(CC(C4)C2)C3)[C@H]1c1ccc(CO)cc1`, the z-score in experiment [1] was -1.09 (inactive); in [3], 3.76 (inactive); in [4], 0.295 (inactive); in experiment [5], 1.76 (inactive); in experiment [6], 0.134 (inactive); in experiment [7], -0.366. Besides, the figures for the z-score in experiment [8], in [9] and in experiment [10] were -2.38 (inactive), 0.191 (inactive) and -1.55, respectively. In [2], this compound gave a composite z-score of -0.538.
With `C=C(COC)/C(=C/C[C@@H](OC(C)=O)c1ccc(OCCO)cc1)c1cc(C(=O)OC)ccc1OC`, the z-score in [1] was 0.0977 (inactive); in experiment [3] it was 11.2 (active); in experiment [4], 1.87 (inactive); in [5] it was 0.681 (inactive); in [6], 0.601 (inactive); in [7] it was -0.0505. The z-score is -0.0514 (inactive) in experiment [8], -0.355 (inactive) in experiment [9] and -1.57 in [10]. Further, in experiment [2], the composite z-score stood at 0.139.
For `CN1C(=O)C2C=CC(C(O)c3cc(C(F)(F)F)cc(C(F)(F)F)c3)N(N3CCCCC3)C2C1=O` (stereo not given), the z-score in experiment [1] is -0.78 (inactive); in [3] it was 1.2 (inactive); in experiment [4], 0.968 (inactive); in experiment [5], 0.859 (inactive); in experiment [6] it was 0.999 (inactive); in experiment [7], -1.08. Moreover, the figures for the z-score in experiment [8], in experiment [9] and in experiment [10] were 0.00363 (inactive), -0.651 (inactive) and 1.01, respectively. The composite z-score in experiment [2] amounted to 0.349.
As to `CC(C)(C)OC(=O)CC[C@@]1(C(=O)NCC(O)CO)N=C(c2ccc(OCCCO)cc2)O[C@@H]1c1ccccc1N=[N+]=[N-]` (stereo not given in full), the z-score in experiment [1] was 1.99 (inactive); in [3], 31.9 (active); in experiment [4], 28.4 (active); in experiment [5], 3.82 (inactive); in experiment [6], 7.71 (inactive); in [7] it was 0.123. Also, the z-score in experiment [8] is -2.77 (inactive); in experiment [9], 1.03 (inactive); in experiment [10], -1.85. The same compound came in with a composite z-score in experiment [2] of 0.379.
As to `CCCCC(=C=CC[C@@H](O)c1ccccc1OCCO)CCO`, the z-score in experiment [1] was 0.086 (inactive); in [3] it was 9.77 (active); in experiment [4] it was 0.899 (inactive); in [5], 0.631 (inactive); in experiment [6], 0.576 (inactive); in experiment [7], 0.289. In addition, the z-score in experiment [8] was -0.0172 (inactive); in [9], -0.742 (inactive); in [10] it was -1.71. Also, the composite z-score in experiment [2] was 0.0752.
As for `CC(C)(C)C(=O)N[C@@H](c1ccc(Cl)cc1)[C@]1(C)C[C@H]1C1CCCCC1`, the z-score in experiment [1] was -0.913 (inactive); in experiment [3], 0.671 (inactive); in [4], 0.418 (inactive); in [5], 0.0711 (inactive); in experiment [6] it was 0.887 (inactive); in experiment [7] it was -0.191. The z-score is -0.0125 (inactive) in experiment [8], -1.05 (inactive) in experiment [9] and -0.0713 in experiment [10]. Also, in experiment [2], the composite z-score came out at 1.06.
Take `Cc1ccc(S[C@]2(C(=O)NCCN3CCOCC3)CC(=O)N(Cc3ccccc3Cl)[C@@H]2c2ccc(CO)cc2)cc1`: the z-score in [1] was 0.59 (inactive); in experiment [3], 2.62 (inactive); in experiment [4], 0.43 (inactive); in [5] it was 1.94 (inactive); in [6], 0.524 (inactive); in [7], 0.413. Further, the results for the z-score in [8], in [9] and in experiment [10] were -2.29 (inactive), -1.85 (inactive) and -2.89, respectively. The composite z-score in experiment [2] was determined as 0.0402.
As for `COc1cc2c(cc1O)C(C1CC1)N(Cc1cc3c(cc1Br)OCO3)CC2` (stereo not given), the z-score in experiment [1] was -1.46 (inactive); in experiment [3], 9.09 (active); in [4], 1.17 (inactive); in experiment [5] it was 0.838 (inactive); in experiment [6], 0.72 (inactive); in [7], -0.074. The z-score in experiment [8] was -6.19 (inactive); in [9], -3.97 (inactive); in [10], -4.81. Moreover, in experiment [2], the composite z-score is -0.263.
